# Pf apPOL inh = Pf-apPOL DNA polymerase inhibition; Recombinant Pf-apPOL, molecular beacon fluorescence, 1.5 h; inhibition, % at 10 µM; actives 0.25% (n = 210,000)
# mHTT CaM bind = inhibitors of human mutant huntingtin-calmodulin interaction | P42858 | AlphaScreen His-mHTT/GST-CaM binding, luminescence | inhibition, % at 15 µM | actives 3.6% (n = 190,000) | AID 1671202
# Numbers stand for hits; . = inactive; / = no result given; + = active, no number; ! = repeats disagree. Most compounds without a hit are left out; they make up all but 3.6% or so of the library. Rule as the data show it: active = inhibition above about 50%; inactive = the rest.
SMILES,Pf apPOL inh,mHTT CaM bind
CCCCC[C@H](C)N1C[C@H](COCc2ccccc2)Oc2cc(N3CC[C@H](N(C)C)C3)ccc2S1(=O)=O,.,.
Cc1cccc(NC(=O)N2CCC(CCNS(=O)(=O)c3cccc(C)c3)CC2)c1,.,.
COCCN(CCOC)Cc1c(O)cc(OC)c2c(=O)cc(-c3ccccc3)oc12,.,.
Clc1ccc(C2CC(c3ccccc3)Nc3ncnn32)cc1 (stereo not drawn),.,.
CC(C)c1ccc(OCC(=O)Nc2nnc(-c3ccc(Br)o3)o2)cc1,.,52
COc1cccc(Nc2nc(-c3ccc(OC)c(F)c3)cs2)c1,.,64
COc1ccccc1-c1ccc2oc(C3CCCN3C(=O)C(C)C)nc2c1 (stereo not drawn),.,.
CCOc1cc2c(c([N+](=O)[O-])c1)NC(c1ccc(Cl)cc1)C1CC=CC21 (stereo not drawn),.,.
CCn1cnc2ccc(-c3noc(-c4ccccc4)n3)cc21,.,.
COc1ccccc1NC(=O)N1CCC2(CC1)Nc1cc(F)ccc1-n1cccc12,.,57
Oc1ccc(Cl)cc1C1=NNC(c2ccccc2F)C1 (stereo not drawn),.,54
COc1ccc(NC(=O)Nc2cccc(-c3ccc(N4CCOCC4)nn3)c2)cc1OC,.,50.3
Cc1ccc(C)c(CNc2ccc3[nH]ncc3c2)c1,.,74.9
COCCNC(=O)NCCC1CCN(S(=O)(=O)c2ccc(C)cc2)CC1,.,55
Cc1cc(C)n(C(CC(=O)O)C(=O)O)n1 (stereo not drawn),.,.
COc1cc(O)c(C(CC(=O)N2CCN(c3ccccc3)CC2)c2ccc(N(C)C)cc2)c(OC)c1 (stereo not drawn),.,74
Cc1ccc(S(=O)(=O)N2CC=C(c3cn(C)c4ncccc34)CC2)cc1Cl,.,65
CC(=O)NCC(=O)N1CCCC2(C1)Nc1ccccc1NC2=NCc1ccccc1 (stereo not drawn),.,.
CCN1CCCc2cc(C(=O)NCc3cccs3)sc21,.,.
O=S(=O)(c1cccn2cnnc12)N(Cc1ccc(F)cc1)c1ccc(F)c(F)c1,.,.
CCOC(=O)C1CCN(C=C(C#N)S(=O)(=O)c2ccccn2)CC1,.,/
CC1(C)CC(=O)C2=C(C1)N=C1c3ccccc3C(=O)C1C2c1cccc(Cl)c1 (stereo not drawn),.,64
COc1cccc(C(=O)N2CCc3c(c(C(=O)NCc4ccc5c(c4)OCO5)nn3C)C2)c1,.,50.9
Cc1ccc2nc(NC(=O)CSc3ccc(-c4ccco4)nn3)sc2c1,74,85
COc1cc(C(=O)Nc2nc3ccccc3n2C)cc(OC)c1OC,.,57
SMILES,Pf apPOL inh,mHTT CaM bind
CCCCN(CCCC)CCNC(=O)c1ccc2c(c1)NC(=O)C(N1CCOCC1)S2 (stereo not drawn),.,.
Cc1nc(SCC(=O)Nc2ccccc2Br)cc(-c2ccncc2)n1,.,.
COc1ccc(C2=NN3C(C2)c2ccccc2OC32CCCCC2)cc1OC (stereo not drawn),.,.
O=C(c1ccccc1)N1CCC(n2c(-c3ccco3)nc3cccnc32)C1 (stereo not drawn),.,.
O=[N+]([O-])c1ccc(N2CCc3ccccc32)c([N+](=O)[O-])c1,.,56
Cc1ccc(C=C2Oc3c(ccc(O)c3CN(C)C)C2=O)o1,.,.
COc1ccc2nc(C)cc(N)c2c1,.,.
Cc1ccc(-c2csc(Nc3ccc(F)cc3)n2)cc1C,.,.
O=C(Nc1ccc(F)cc1)N1CCC(N2CCN(Cc3ccc(F)cc3)C2=O)CC1,.,.
OC(COCC12CC3CC(CC(C3)C1)C2)CN1CCN(Cc2ccccc2)CC1 (stereo not drawn),.,.
NCCCCCCNc1nc2c(=O)[nH]cnc2n1C1OC(CO)C(O)C1O (stereo not drawn),/,.
COc1ccccc1Nc1nc(-c2ccncc2)cs1,.,.
COc1cc(C2CC(=O)c3cnc(NC(=O)c4ccccc4)nc3C2)cc(OC)c1OC (stereo not drawn),.,.
O=C(COc1ccc(Cl)cc1)Nc1nnc(Cc2cccs2)o1,.,78.4
CCC(=O)Nc1cccnc1-c1ccc(C(=O)Nc2ccccc2OC)cc1,.,.
CC(Cc1ncn(-c2cc(C)on2)n1)=NOC(=O)Nc1ccc(Cl)cc1,.,/
N#CCCn1c2c(c3ccccc31)CCCC2,.,.
O=C(NCCO)c1cccnc1Oc1ccc(Cl)cc1,.,.
COc1ccc(-c2noc(C3CCN(CC(=O)Nc4ccc(C#N)cc4)CC3)n2)cc1,.,.
CCOC(=O)c1cn(-c2cccc(C)c2)c(=O)c2ccccc12,.,.
OCCn1c(-c2ccc(F)cc2)csc1=Nc1ccccc1,.,.
O=C(CC1=CCCCC1)NC1CCc2[nH]c3ccc(Br)cc3c2C1 (stereo not drawn),.,100
O=C(c1ccc(F)cc1)N1CCCC2(CC(c3ccccc3)=CO2)C1 (stereo not drawn),.,99
Cn1c(C(=O)NC(C)(C)C)cc2c1CCN(Cc1cccc(F)c1)C2,.,.
O=C(c1ccc(N2CCNC(c3ccccc3)C2)nc1)N1CCc2ccccc2C1 (stereo not drawn),.,71
SMILES,Pf apPOL inh,mHTT CaM bind
CCCCN1COc2ccc3c4c(oc3c2C1)C(=O)c1ccccc1C4=O,.,69.6
CN(C)c1ccc(/C=C2/SC(=Nc3ccccc3Cl)NC2=O)cc1,.,54.0
O=C(CCC1CCCN(C(=O)Nc2ccc(F)cc2)C1)NCc1ccc(F)cc1Cl (stereo not drawn),.,.
Cn1nc(-c2nc(-c3ccc(F)cc3)no2)c2c1CCN(C(=O)c1ccccn1)C2,.,.
Cc1ccc(NC(=O)c2cc([N+](=O)[O-])ccc2NCc2ccco2)cc1,.,.
c1ccc(N2N=C3N(c4ccccc4)C2N3c2ccccc2)cc1,/,77
N#C/C(=C\c1ccccc1[N+](=O)[O-])c1nc(-c2ccc3c(c2)OCO3)cs1,.,.
C=C1CCN([C@@H](CC(C)C)C(=O)Nc2ccc(OC)cc2)S(=O)(=O)c2ccccc21,.,.
O=C(c1ccccc1F)N(CCc1cccs1)Cc1ccco1,.,.
COCCN1COc2ccc3c(c2C1)OC(=Cc1ccc(OC)c(OC)c1)C3=O,.,.
O=C(Nc1c2c(nn1-c1cccc(Cl)c1)CS(=O)(=O)C2)c1cc2ccccc2oc1=O,.,.
Cn1cc(C(c2ccc(Br)o2)c2cn(C)c3ccccc23)c2ccccc21,.,.
Cc1nc2c(C(=O)N3CCCC(C)C3)cnn2c(C)c1Cc1ccc(Cl)cc1 (stereo not drawn),.,100
Cc1nc(-c2ccccc2)sc1C(=O)N1CCC(CC(=O)N2CCCC2)CC1,.,.
CSCCC(C(=O)O)N1C(=O)C2C3CC(C(Br)C3Br)C2C1=O (stereo not drawn),.,.
Nc1c(C(=O)c2ccc(Cl)cc2)sc2[nH]c(=O)c(C(=O)O)cc12,.,59
CCNc1nccc(N2CCC(CC(=O)N3CCN(c4cccc(C)c4)CC3)CC2)n1,.,.
CC1(C)CC(=O)C2=C(C1)Nc1nc(SCc3ccccc3)nn1C2c1cccnc1 (stereo not drawn),.,.
CCc1cccc(C)c1NC(=O)CSc1nccnc1N1CCCC(C)C1 (stereo not drawn),.,.
COc1ccccc1/C=C1/N=C(c2cc([N+](=O)[O-])ccc2OC)OC1=O,.,.
COc1ccccc1NC(=O)c1c(NCc2ccc(OC)c(OC)c2)sc2c1CCC2,.,.
OC1(C#CC#CC2(O)CCCCC2)CCCCC1,.,82
CCN1CCN(CCNC(=O)C2CCN(c3ccc(N4CCCC4)nn3)CC2)CC1,.,.
O=C(Nc1ccccc1)N1CCC(n2c(-c3ccco3)nc3cccnc32)C1 (stereo not drawn),.,.
CN(C(=O)Cc1c[nH]c2ccccc12)C(C(=O)Nc1ccc2c(c1)OCCO2)c1ccccc1 (stereo not drawn),.,.
CN(C)c1ncncc1N1CCC(C(=O)N2CCN(c3ccccc3F)CC2)CC1,.,.
COc1ccc2c(c1)C(C)=CC(C)(C)N2,.,94!
